# A selection: hits, their analogues and other compounds. The true share with any hit is near 3.9%.
# TROY signal inh: inhibitors of TROY-driven NF-kB signaling, primary screen, Q293 LMP1-TROYcd cells, NF-kB luciferase, uHTS; Q293 LMP1-TROYcd NF-kB luciferase reporter, 4 h; inhibition, % at 10 µM; 360,000 compounds, 0.98% hits; AID 1347056, 2019;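 active means compounds whose plate-normalised and pattern-corrected inhibition of the luciferase reporter signal at the single screening dose is 50% or more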
# aSyn 5UTR inh: MLPCN primary screen, SNCA 5' untranslated region; alpha-synuclein 5'UTR reporter, inhibitor activity; AID 1813, 2009; 300,000 compounds, 0.82% hits; inhibition, % (tested at 7.5 µM); in the data active means inhibition above about 60%;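 further: H4 neuroglioblastoma cells stably carrying SNCA 5'UTR luciferase fusion; 0% = DMSO wells and 100% = positive control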
# TRAIL sens C8: viability loss with TRAIL in NB7+C8 cells, primary screen, TRAIL sensitizer project, cell-based, ATPlite luminescence | inhibition (viability loss, TRAIL sensitization), % at 10 µM | 360,000 compounds, 1% hits;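 active means compounds causing at least 50% loss of cell viability in the single-dose screen, relative to plate controls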
# TWEAK Fn14 block: inhibitors of TWEAK-Fn14 signaling, primary screen, luciferase reporter cells, uHTS; 360,000 compounds, 2% hits; inhibition, % at 10 µM; TWEAK-stimulated Fn14 reporter cells, luciferase luminescence, 8 h; AID 1159606, 2016; in the data active means inhibition above about 50%
# HSP90 inh: HSP90 inhibitors, primary screen, cell lysate, luminescence; Heat shock protein HSP 90 (rabbit reticulocyte lysate; luciferase refolding); Rabbit reticulocyte lysate, luciferase refolding luminescence, 3 h; inhibition, % at 5.6 µM; 290,000 compounds, 0.91% hits; AID 1789, 2009;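 active means inhibition above the screen-wide mean plus 3 SD, computed separately per campaign, cut at about 16% in these data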;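 further: 0% = DMSO wells and 100% = 60 µM geldanamycin wells; inhibitors lower the luminescence because luciferase stays unfolded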
# HIF-2a inh: HIF-2a reporter inhibitors, primary screen, luminescence, 786-0 RCC cells; 786-0 RCC cells HIF-2a reporter, luciferase luminescence, overnight; AID 624352, 2012; inhibition, % at 18.8 µM; 360,000 compounds, 0.72% hits;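 active means inhibition of the luminescence signal of 40% or more relative to plate controls, in a single-dose primary screen at 18.75 µM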
# * hit, by the source's call; / = no result shown.
SMILES,TROY signal inh,aSyn 5UTR inh,TRAIL sens C8,TWEAK Fn14 block,HSP90 inh,HIF-2a inh
CN1Cc2cnnn2-c2ccccc2C1C#N (stereo not drawn),-1.8,/,-9.3,0.5,/,-1.3
COc1ccccc1-n1c(O)c(C=NCCCn2ccnc2)c(=O)[nH]c1=O,3.6,-0.3,4.5,5.5,-1.2,1.8
O=[N+]([O-])c1ccc(NCc2ccc(Cl)cc2)c2ccncc12,43.4,38.2,13.2,50.6*,9.5,13.9
O=C(c1ccc(Cl)cc1)C1CCCN(Cc2cccc3cnccc23)C1 (stereo not drawn),85.2*,-3.0,16.4,20.9,-1.6,18.8
CCCCCCn1c(=O)c(C(=O)Nc2ncccc2O)c(O)c2ccccc21,31.1,91.9*,8.4,30.8,1.2,14.1
O=c1[nH]c(=O)n(-c2cccc3ccccc23)c(O)c1C=NCCCn1ccnc1,15.7,-15.0,-11.5,62.1*,1.5,-4.7
CN1C2CCC1/C(=C/c1ccccn1)C(=O)/C2=C\c1ccccn1,41.6,/,85.9*,100.3*,3.3,88.4*
Cc1cccc(C)c1-n1nnnc1C(c1ccccc1OC(F)(F)F)N1CCC(n2c(=O)[nH]c3ccccc32)CC1 (stereo not drawn),-8.6,/,26.3,32.7,/,-16.0
COc1ccc(-n2c(O)c(/C=C3\C=Nc4ccc(Br)cc43)c(=O)[nH]c2=O)c(OC)c1,-33.1,7.0,-7.7,55.2*,-3.4,44.6*
O=[N+]([O-])c1ccc(N2CCOCC2)c2cccnc12,5.7,15.6,-11.9,6.5,-0.1,11.3
CC(=O)O[C@@H]1CC[C@]2(C)C3CC[C@@]4(C)C(C[C@@H](O)[C@@H]4O)C3[C@@H](OC(C)=O)C[C@H]2C1 (stereo partly drawn),-10.4,/,-1.9,-10.7,/,3.3
CN1CCC(N(C)c2nc(-c3ccc([N+](=O)[O-])cc3)nc3ccccc23)CC1,-45.6,75.1*,6.9,-55.6,3.9,-20.5
COc1ccc(O)c2c(=O)c3c(OC)cc4c(c3oc12)C1C=COC1O4 (stereo not drawn),-14.9,94.0*,19.1,-26.1,4.5,13.4
Cc1ccc(OP2(=O)Nc3cc(C)c(C)cc3S2)cc1 (stereo not drawn),40.5,/,-0.8,64.7*,/,-7.9
Cc1cccc(-n2c(/C=C/c3ccc([N+](=O)[O-])o3)nc3ccccc3c2=O)c1,-5.9,-211.5,-2.6,94.6*,-0.6,19.6
COC(=O)C1=C(c2ccc3ccccc3c2)C[C@@H]2CC[C@H]1N2C,-18.4,/,-1.9,-3.5,/,-6.0
O=C(c1ccco1)c1cn(Cc2ccccc2)c2ccccc12,-26.0,-28.9,-3.9,101.5*,0.9,-33.8
CC(=O)OC1CC(OC2C(O)CC(OC3C(O)CC(OC4CCC5(C)C(CCC6C5CCC5(C)C(C7=CC(=O)OC7)C(O)CC65O)C4)OC3C)OC2C)OC(C)C1OC1OC(CO)C(O)C(O)C1O (stereo not drawn),44.2,/,62.5*,82.8*,/,68.5*
O=C1NC(=O)C(=Cc2ccc(SC3CCCCC3)o2)C(=O)N1,19.4,-12.8,4.0,4.2,-0.4,52.4*
CCN1C(=O)CC(=O)N(CC)C1=S,-7.9,/,-8.4,-4.9,/,8.9
Nc1ccc2ccc3cccc[n+]3c2c1,1.8,2.2,-7.7,1.6,7.9,6.3
CC1=CC(=C2C(=O)NC(=S)NC2=O)C=C(C(F)(F)F)N1Cc1ccccc1,20.6,113.4*,25.1,-5.5,3.4,18.6
CNC(=O)Oc1ccc(-c2cn3cc(Cl)ccc3n2)cc1,-13.3,-41.4,83.7*,5.6,11.0,-131.1
O=c1[nH]c(=O)n(-c2ccccc2F)c(O)c1/C=C1\C=Nc2ccccc21,1.9,2.1,3.6,54.2*,-0.4,38.5
C/C=C(\C)C(=O)OC1C(C)=C2C(C1OC(=O)CCCCC)C(C)(OC(C)=O)CC(OC(=O)CCC)C1(O)C2OC(=O)C1(C)O (stereo not drawn),/,108.1*,/,/,/,/
SMILES,TROY signal inh,aSyn 5UTR inh,TRAIL sens C8,TWEAK Fn14 block,HSP90 inh,HIF-2a inh
CC1OC(OC2C(O)CC(OC3C(O)CC(OC4CCC5(C)C(CCC6C5CCC5(C)C(C7=CC(=O)OC7)C(O)CC65O)C4)OC3C)OC2C)CC(O)C1O (stereo not drawn),48.5,/,60.5*,81.2*,/,72.1*
COc1ccc(-c2cc(=Nc3cccc(C(=O)O)c3)c3cc(C)ccc3o2)cc1,21.4,-80.7,0.9,57.7*,6.4,-321.3
COc1ccc(CN2Cc3cnnn3-c3ccccc3C2c2ccccc2)cc1 (stereo not drawn),8.4,/,13.9,-18.4,/,25.8
CC(C)(C)C1(CCO)C(=O)NC(=S)NC1=O,-4.3,/,-24.7,-11.5,/,11.7
CCCCCn1c(=O)c(C(=O)Nc2ccccn2)c(O)c2ccccc21,-3.1,65.4*,-3.6,41.5,-1.9,14.2
O=c1[nH]c2ccccc2n1C1CCN(C(c2ccccc2)c2nnnn2-c2ccc3c(c2)OCCO3)CC1 (stereo not drawn),30.1,/,19.5,52.4*,/,-7.6
C[C@H]1O[C@@H](O[C@H]2[C@@H](O)C[C@H](O[C@H]3[C@@H](O)C[C@H](O[C@H]4CC[C@@]5(C)[C@H](CC[C@@H]6[C@@H]5CC[C@]5(C)[C@@H](C7=CC(=O)OC7)CC[C@]65O)C4)O[C@@H]3C)O[C@@H]2C)C[C@H](O)[C@@H]1O,/,/,/,/,5.3,/
CCOC(=O)[C@]12Cc3cc(Cl)ccc3[C@H]1N(C)C(=O)c1ccccc12,9.8,/,7.2,1.1,/,17.5
COc1ccc2c3c1OC1[C@H](O)CCC4[C@@H](C2)N(C)CC[C@]314 (stereo partly drawn),2.5,/,-5.2,-0.2,/,12.4
Cc1cc(C)c(C)c(C(O)(C(=O)O)c2ccccc2)c1 (stereo not drawn),-14.5,/,-5.2,-3.6,/,9.8
CCCCCCn1c(=O)c(C(=O)Nc2cnccn2)c(O)c2ccccc21,17.8,66.6*,21.1,49.5,4.3,13.6
CC(=O)OC1CC2(O)C3CCC4CC(O)CCC4(C)C3CCC2(C)C1C1=CC(=O)OC1 (stereo not drawn),45.5,/,66.4*,85.1*,/,68.8*
COc1ccc(-c2cc(=NCCCCCC(=O)O)c3cc(C)ccc3o2)cc1,-58.9,-60.4,-15.4,-36.5,-2.1,-135.5
S=C(NCCc1ccccc1)N1Cc2cc(N3CCCCC3)ccc2-n2nncc2C1,0.1,/,-2.4,-40.4,/,-1.0
COc1cc(O)c2c(c1)/C=C/C[C@H](O)[C@H](O)C(=O)CCC[C@H](C)OC2=O,-5.5,/,2.6,-47.6,/,-6.8
